Records with an inconclusive call do not appear. Where a call stands in place of a potency, no number is given. The source made the active and inactive calls. The call rests on the fitted dose curve; in most records, active means well fitted cell-killing curve with a large enough effect; inconclusive means small, poorly fitted or top-dose-only effect, or effect the other way; inactive means flat fitted curve, though single readings scatter.
Assay: Compound cytotoxicity measured by an ATP content assay as a counter-screen for lead compounds in human astrocytoma cell line (SNB-19)
Conditions: SNB-19 astrocytoma viability, ATP luminescence; series mostly up to 46.1 µM
Procedure, shortened: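 SNB-19 cells, 250 per well, were treated with compounds for 6, 24 or 72 h after overnight seeding. The ATP detection reagent was added 1:1 and luminescence read after 10 min at room temperature, with the signal converted to percent inhibition of viability.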

Row | SMILES | Potency
1 | Cc1c(NC(=O)c2ccc(C(C)(C)C)cc2)cccc1-c1cn(C)c(=O)c(Nc2ccc(C(=O)N3CCOCC3)cc2)n1 | inactive
2 | O=C(OCc1ccccc1)c1ccc(O)cc1 | inactive
3 | Nc1nc2ccc([N+](=O)[O-])cc2s1 | inactive
4 | O=C1c2ccccc2C(=O)c2c(NCCc3ccc(O)cc3)ccc(NCCc3ccc(O)cc3)c21 | inactive
5 | CCCCCCCC/C=C/C(=O)O | inactive
6 | Nc1ccc(O)c(C(=O)O)c1 | inactive
7 | O=C1C(Cl)=C(NCCN2CCOCC2)C(=O)c2ncccc21 | 6.15 µM (active)
8 | O=c1cc(-c2ccccc2)oc2cc(O)c(O)c(O)c12 | inactive
9 | CCC(C)SSc1ncc[nH]1 (configuration not stated) | inactive
10 | CC(C)(C)OC(=O)CN(Cc1ccc(Cl)cc1)Cc1ccc([N+](=O)[O-])s1 | inactive
11 | O=C1NC(=O)C(=Cc2ccc(-c3ccc(F)cc3)o2)S1 | inactive
12 | CCOC1OC(=O)C[C@H]1NC(=O)[C@@H]1CCCN1C(=O)[C@@H](NC(=O)c1ccc(N)c(Cl)c1)C(C)(C)C (some centres not stated) | inactive
13 | O=C(O)Cc1ccc(-c2ccccc2)cc1 | inactive
14 | O=C(O)[C@@H](c1ccc(OCc2ccc3ccccc3n2)cc1)C1CCCC1 | inactive
15 | COc1cccc2c1C(=O)c1c(O)c3c(c(O)c1C2=O)C[C@@](O)(C(=O)CO)C[C@@H]3O[C@H]1C[C@H](N)[C@H](O[C@@H]2CCCCO2)[C@H](C)O1 | inactive
16 | Clc1ccccc1-c1nc(-c2ccncc2)no1 | inactive
17 | CC(=O)Oc1ccccc1C(=O)Nc1ncc([N+](=O)[O-])s1 | inactive
18 | CS(=O)(=O)c1ccc(-c2cn3ccccc3n2)cc1 | 12.3 µM (active)
19 | O=C1C[C@@H](c2ccc(O)cc2)Oc2cc(O)cc(O)c21 | inactive

Row | SMILES | Potency
20 | O=c1[nH]nc(Sc2ncc([N+](=O)[O-])s2)n1-c1ccc2c(c1)OCCO2 | 4.89 µM (active)
21 | COc1ccc2nc(NC(=O)Nc3ccccc3)sc2c1 | 19.5 µM (active)
22 | [O-][n+]1ccccc1SSc1cccc[n+]1[O-] | 0.708 µM (active)
23 | NC(=O)c1cccc2[nH]c(-c3ccc([C@H]4CCCN4)cc3F)nc12 | 5.48 µM (active)
24 | Oc1cc(O)cc(/C=C/c2ccc(O)c(O)c2)c1 | 24.5 µM (active)
25 | O=C(O)CCC(=O)c1ccc(-c2ccccc2)cc1 | inactive
26 | CC[C@@]1(O)C[C@H](O[C@H]2C[C@H](N(C)C)[C@H](O[C@H]3C[C@H](O)[C@H](O[C@H]4CCC(=O)[C@H](C)O4)[C@H](C)O3)[C@H](C)O2)c2c(cc3c(c2O)C(=O)c2c(O)cccc2C3=O)[C@@H]1C(=O)OC | inactive
27 | CC1(C)OC2=C(C(=O)c3ccccc3C2=O)[C@H](NCc2ccccc2)[C@H]1O | 8.91 µM (active)
28 | COc1cc2nc(-c3ccc(N4CCN(C)CC4)cc3)nc(NCCN3CCOCC3)c2cc1OC | inactive
29 | Nc1cc(C(F)(F)F)ccc1S | inactive
30 | CC(=NNC(=S)N1CCC1)c1ccccn1 | inactive
31 | N#CC1(c2ccc(NC(=O)c3cccnc3NCc3ccncc3)cc2)CCCC1 | inactive
32 | NC(N)=NN=C(/C=C/c1ccc([N+](=O)[O-])o1)/C=C/c1ccc([N+](=O)[O-])o1 | 17.3 µM (active)
33 | CC(=C(CCOC(=O)C(C)C)SSC(CCOC(=O)C(C)C)=C(C)N(C=O)Cc1cnc(C)nc1N)N(C=O)Cc1cnc(C)nc1N | inactive
34 | CC[C@]1(O)C[C@H]2CN(CCc3c([nH]c4ccccc34)[C@@](C(=O)OC)(c3cc4c(cc3OC)N(C=O)[C@H]3[C@@](O)(C(=O)OC)[C@H](OC(C)=O)[C@]5(CC)C=CCN6CC[C@]43[C@@H]65)C2)C1 | inactive
35 | CN(C)CCCSc1ccccc1NC(=O)/C=C/c1ccccc1 | inactive
36 | O=C1c2ccccc2C(=O)c2c1ccc(O)c2O | inactive
37 | O=C(C=CC=Cc1ccc2c(c1)OCO2)N1CCCCC1 | inactive
